# Source: PubChem BioAssay
# ID4 binder = ID4 (human) binding. P47928. small molecule microarray, Flag-ID4 binding, fluorescence F/B. calls only. 1.2% of 31,000 active; call rule not given here;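 also: a binder raises fluorescence above local background on the spot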
# p53 PUMA act = re-activators of the mutant p53 pathway; SW480 PUMA-promoter luciferase, p53 mutant reactivation; activation, % at 9.98 µM; 1.5% of 28,000 active; AID 624151; in the data active = activation above about 52%
# STK33 kin inh = human STK33 kinase inhibition; 0.44% of 27,000 active; ADP-Glo luminescence, MBP substrate; Q9BYT3; inhibition, % at 12.5 µM; AID 2322; in the data active = inhibition above about 20%
# Target sequence (Q9BYT3 whole entry, looked up): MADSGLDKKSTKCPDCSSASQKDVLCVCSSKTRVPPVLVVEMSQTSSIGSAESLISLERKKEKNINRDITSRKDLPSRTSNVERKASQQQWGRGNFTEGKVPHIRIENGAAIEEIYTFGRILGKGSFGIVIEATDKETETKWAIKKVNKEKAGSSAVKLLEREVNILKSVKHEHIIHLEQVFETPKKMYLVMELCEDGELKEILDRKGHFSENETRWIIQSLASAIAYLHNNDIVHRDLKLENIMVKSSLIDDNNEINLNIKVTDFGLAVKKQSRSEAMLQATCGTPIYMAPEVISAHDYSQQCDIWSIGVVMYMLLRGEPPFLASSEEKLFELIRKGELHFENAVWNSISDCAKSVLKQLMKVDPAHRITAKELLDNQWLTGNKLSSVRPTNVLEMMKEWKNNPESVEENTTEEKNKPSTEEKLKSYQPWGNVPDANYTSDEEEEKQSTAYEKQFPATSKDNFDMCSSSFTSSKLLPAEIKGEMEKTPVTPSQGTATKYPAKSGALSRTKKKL
# Active calls of the source: *; i = inactive; nt = not tested or not shown; + = active, no number. An excerpt weighted towards active compounds, which were near 2% of everything screened.
SMILES,ID4 binder,p53 PUMA act,STK33 kin inh
N#Cc1c(NC(=O)Cn2c(=O)oc3ccccc32)oc(-c2ccccc2)c1-c1ccccc1,+,-8,1
COC(=O)CCC(=O)Nc1ccc(C#N)cc1,i,-6,-2
C[C@@H]1CN([C@@H](C)CO)C(=O)c2cc(-c3ccccc3)cnc2O[C@H]1CN(C)C(=O)c1cccc(F)c1,i,nt,nt
O=C(O)c1cccc(CSc2nnc(-c3ccco3)o2)c1,+,-21,-6
COc1cccc(OCCCCSc2ncccn2)c1,i,18,-3
O=c1cc(-c2ccccc2)oc2cc(O)ccc12,i,77*,17
O=C(O)c1ccc(NS(=O)(=O)c2cccc(C(=O)Nc3ccccc3)c2)cc1,i,-5,2
C[C@@H]1CN([C@@H](C)CO)C(=O)c2cc(NC(=O)CCCN(C)C)ccc2O[C@@H]1CN(C)C(=O)Nc1cccc2ccccc12,i,-7,nt
CCN(CC(=O)Nc1cccc(Cl)c1C)S(=O)(=O)c1ccc(OC)cc1,i,1,-3
O=C(COc1ccc(S(=O)(=O)N2CCCC2)cc1Cl)Nc1ccc2c(c1)OCCO2,i,-5,-2
O=C(/C=C/c1ccc(O)cc1)OC[C@H]1O[C@@H](Oc2cc(O)c3c(c2)OC(c2ccc(O)cc2)CC3=O)[C@H](O)[C@@H](OC(=O)/C=C/c2ccc(O)cc2)[C@@H]1O (some centres undefined),i,nt,-1
Cn1c(/C=C/C=C/N2CCCC2)nc2ccccc2c1=O,nt,nt,2
CC(C)(Oc1ccc(Cl)cc1)C(=O)NCc1ccco1,i,3,2
Cc1ccc(-c2nn(C)c(=O)c3ccccc23)cc1S(=O)(=O)N1CCN(CCO)CC1,+,-4,-2
COC(=O)C(C)Sc1nnc2c3ccccc3n(Cc3ccccc3)c2n1 (centres undefined),+,-2,8
CCc1ccc(OCC(=O)Nc2ccc3oc(-c4ccccc4F)nc3c2)cc1,i,-29,1
Cc1ccc(-c2cc(C(=O)NCc3cccnc3)c3cc(Br)ccc3n2)cc1,i,67*,2
COc1ccc(CN(C)C[C@@H]2Oc3c(NC(=O)Nc4ccc5c(c4)OCO5)cccc3C(=O)N([C@@H](C)CO)C[C@H]2C)cc1,i,23,nt
COc1ccc(NC(=O)Cn2cnc3sc(-c4ccccc4)cc3c2=O)cc1,i,-24,0
O=C(O)/C=C/CCCCCCCC(=O)O,i,nt,-1
c1ccc(CCn2c3ccccc3c3nnc(SCc4ccc5nonc5c4)nc32)cc1,i,61*,2
C[C@H](CO)N1C[C@H](C)[C@H](CN(C)CC2CC2)OCc2cn(nn2)CCCC1=O,i,nt,2
O=C(Nc1ccc(S(=O)(=O)N2CCOCC2)cc1)c1cc(-c2ccncc2)nc2c(Cl)cccc12,i,-21,2
C[C@H](CO)N1C[C@H](C)[C@@H](CN(C)C(=O)Nc2ccc3c(c2)OCO3)Oc2ccc(NC(=O)Cc3ccccc3)cc2CC1=O,+,5,nt
O=[N+]([O-])c1ccccc1S(=O)(=O)N1CCN(Cc2cccc(OCCO)c2)CC1,i,nt,-1
SMILES,ID4 binder,p53 PUMA act,STK33 kin inh
O=[N+]([O-])c1ncn(Cc2ccccn2)n1,i,6,-2
Cc1ccc(-n2c(=O)c3c4c(sc3n3c(SCC(=O)c5ccc(F)cc5)nnc23)CCCC4)cc1,i,-3,3
NNC(=O)CNC(=O)c1ccccc1,nt,nt,-1
Cc1ccc2nc(-c3ccccn3)cc(C(=O)Nc3ccc(S(=O)(=O)N4CCOCC4)cc3)c2c1,+,5,8
CC(C)(C)c1ccc(S(=O)(=O)NCCC(=O)O)cc1,i,-5,0
O=C(NCc1c(OC(=O)c2cccc([N+](=O)[O-])c2)ccc2ccccc12)c1ccccc1,i,-15,5
CCC(=O)Nc1ccc(S(=O)(=O)Nc2nccc(/C=C/c3ccccc3Cl)n2)cc1,i,23,-6
COc1ccc(C(NC(=O)c2ccccc2)c2ccc3cccnc3c2O)c(OC)c1 (centres undefined),i,-76,2
COc1ccc(-c2cc(=O)c3c(OC)c(OC)c(OC)c(OC)c3o2)cc1OC,i,nt,4
COc1ccc(OCC(=O)Nc2sc3c(c2C#N)CCC3)cc1,i,94*,1
CNC[C@@H]1Oc2ccc(NC(=O)Nc3ccc4c(c3)OCO4)cc2C(=O)N([C@H](C)CO)C[C@H]1C,+,-14,nt
C=C1C(=O)O[C@@H]2/C=C(/COC(C)=O)CC/C=C(/CO)CC[C@@H]12,nt,nt,7
S=C(CC(=S)N1CCOCC1)N1CCOCC1,nt,nt,-3
COc1ccc(NC(=O)CSc2nnc(-c3ccco3)n2-c2ccccc2)cc1,i,15,-5
Cc1ccc(Cl)cc1NC(=O)C(C)n1cc([N+](=O)[O-])cn1 (centres undefined),i,3,-2
CCc1cc(=O)oc2cc(OCc3cc(C(=O)OC)oc3C)ccc12,i,10,-1
COc1ccc(NC(=O)Nc2cccc3c2O[C@@H](CN(C)S(=O)(=O)c2ccc(Cl)cc2)[C@@H](C)CN([C@@H](C)CO)C3=O)cc1,i,6,nt
C[C@H]1CN([C@@H](C)CO)C(=O)Cc2cc(NC(=O)Cc3ccccc3)ccc2O[C@H]1CN(C)C(=O)Nc1ccccc1,+,6,0
C[C@@H]1CN([C@H](C)CO)C(=O)c2cc(NS(=O)(=O)c3cn(C)cn3)ccc2O[C@H]1CN(C)Cc1ccccc1,i,12,nt
c1ccc(-c2oc3ncnc(NCCN4CCOCC4)c3c2-c2ccccc2)cc1,i,-15,3
O=C1/C(=C/c2ccc(N3CCOCC3)cc2)CCC1C1CCCC1 (centres undefined),i,65*,nt
COc1c(O)cc2oc(-c3ccc(O[C@@H]4O[C@H](CO)[C@@H](O)[C@H](O)[C@H]4O)cc3)cc(=O)c2c1O,i,nt,51*
C[C@H](CO)N1C[C@H](C)[C@@H](CN(C)C)Oc2ccc(NC(=O)Nc3ccc4c(c3)OCO4)cc2C1=O,i,4,nt
CNC[C@H]1Oc2ccc(NC(=O)c3ccncc3)cc2CC(=O)N([C@H](C)CO)C[C@@H]1C,i,-9,nt
O=C(CSc1nc2ccc([N+](=O)[O-])cc2s1)Nc1ccc(Br)cc1Cl,i,-2,-1
SMILES,ID4 binder,p53 PUMA act,STK33 kin inh
Cc1noc(C)c1C(=O)n1cc2c(n1)-c1cc(F)ccc1SC2,i,10,nt
COc1ccc(C(=O)n2nc(-c3ccc(Cl)cc3)nc2NCc2ccco2)cc1,i,118*,1
COc1ccc(NC(=O)NCc2cc(C)n(C)n2)cc1OC,i,-1,-2
COc1ccccc1NC(=O)CSc1nnnn1-c1c(C)cccc1C,i,-9,1
C=C1C(=O)OC2CC1C(OC(C)=O)C/C(C)=C\CC/C(C)=C\CC[C@]2(C)O (some centres undefined),nt,nt,2
Cc1ccc2cc(S(=O)(=O)NCCC(=O)O)ccc2c1,+,12,-4
